Data taken from ChEMBL document CHEMBL3988442, “University of Dundee, Small-Polar-MMV Screening Library” (2021).
Screen size: about 66,000 compounds; about 960 (1.5%) showed an effect of 50% or more. Many of the other results were omitted from the sample, so strong results are more common in it than they were.

Tested on: Trypanosoma brucei
Experiment: Trypanosoma brucei 72 hour study
Assay type: functional, organism-based
Parameters: scale not given: in the data most compounds retested in dose-response had high values

CCc1n[nH]c(C2CN(C(=O)c3cnc(C)cn3)CCO2)n1 (stereo not given)
Percent Effect (10 µM): -10.87%

Cc1noc(C)c1CN1CCN(CC2CC2)c2ncccc2C1.O=C(O)C(F)(F)F.O=C(O)C(F)(F)F
Percent Effect (30 µM, 30.03 µM): -2.749%

CNC(=O)C1CCCCN1C(=O)C1CCN(S(C)(=O)=O)CC1 (stereo not given)
Percent Effect (30.3 µM, […]): 4.842%

Cc1nc(Nc2nncs2)cc(C2CNC2)n1.O=C(O)C(F)(F)F
Percent Effect (30.3 µM, […]): -21.99%

CC(C)NC(=O)N1CCN(CCn2cccn2)c2ncccc2C1.O=C(O)C(F)(F)F
Percent Effect (30.3 µM, […]): -82.31%

CN(C)CC(=O)N1CCCC2(CCN(c3ccccc3)C2=O)C1.O=C(O)C(F)(F)F (stereo not given)
Percent Effect (30.3 µM, […]): -9.805%

Cc1noc(C)c1CN1C[C@H](OCc2ccncc2)[C@H]2OCCC[C@H]21.O=C(O)C(F)(F)F.O=C(O)C(F)(F)F
Percent Effect (30 µM, 30.03 µM): 3.056%

CN(C)C(=O)[C@@H]1C[C@@H]2[C@@H](CCN2Cc2nccs2)O1.O=C(O)C(F)(F)F
Percent Effect (30.3 µM, […]): -77.1%

Cn1ccc(CN2CCCC23CCN(Cc2ccccc2F)CC3)n1.O=C(O)C(F)(F)F.O=C(O)C(F)(F)F
Percent Effect (30.3 µM, […]): -74.92%

O=C(NC1CC1)N1CCOCC2(CCN(Cc3cccs3)C2)C1.O=C(O)C(F)(F)F (stereo not given)
Percent Effect (30.3 µM, […]): -9.319%

Cl.c1nn(C2CCCCC2)cc1-c1cncn1CCCN1CCCCC1
Percent Effect (30.3 µM, […]): -11.05%

Cc1cccc(C(=O)N2CCC3(CCN(c4cnn(C)c4)C3=O)C2)n1.O=C(O)C(F)(F)F (stereo not given)
Percent Effect (30 µM, 30.03 µM): -10.65%

Cl.NC1CCc2nc(-c3cccnc3)nc(Nc3ccc(F)cc3)c2C1 (stereo not given)
Percent Effect (30.3 µM, […]): 100.3%

CN(CC1CCCO1)c1nc(-c2cccnc2)nc2c1CCNCC2 (stereo not given)
Percent Effect (30 µM, 30.03 µM): 0.7603%

CC(O)CNc1nc(-c2cccnc2)nc2c1CCC2 (stereo not given)
Percent Effect (30 µM, 30.03 µM): 5.601%

CCc1noc(CNc2nc(-c3cccnc3)nc3c2CCNCC3)n1
Percent Effect (30.3 µM, […]): 2.358%

c1cncc(-c2nc3c(c(NCC4(c5ccncc5)CC4)n2)CCC3)c1
Percent Effect (30 µM, 30.03 µM): -5.668%

CN(C)c1cccc(C(=O)N2CCCC2c2ncc3c(n2)CCNC3)c1.Cl (stereo not given)
Percent Effect (30.3 µM, […]): -32.8%

CNS(=O)(=O)c1ccc(CNC(=O)N2CCOC(C)C2)cc1 (stereo not given)
Percent Effect (30.3 µM, […]): -5.397%

Cc1ccc2[nH]c(CNC(=O)C3CC4(CCNCC4)CN3C)nc2c1C (stereo not given)
Percent Effect (30 µM, 30.03 µM): -11.35%

CN(Cc1cncnc1)[C@@H]1CN(C(=O)c2ccco2)[C@@H]2CCCO[C@H]12.O=C(O)C(F)(F)F
Percent Effect (30.3 µM, […]): -35.75%

CC(=O)N1CCCC1c1csc(Nc2cnccn2)n1 (stereo not given)
Percent Effect (30 µM, 30.03 µM): -20%

OCCN1CCC(c2csc(Nc3cnccn3)n2)CC1
Percent Effect (30.3 µM, […]): 6.088%

NC(=O)CN1CCC(c2csc(Nc3cnccn3)n2)CC1
Percent Effect (30.3 µM, […]): 30.88%

c1cnc(Nc2cncc(C3CCCN(c4ncccn4)C3)n2)nc1 (stereo not given)
Percent Effect (30.3 µM, […]): -5.193%

COCC(=O)N1CCCC1c1csc(Nc2cnccn2)n1 (stereo not given)
Percent Effect (30.3 µM, […]): 22.69%

c1cnc(N2CCC(c3csc(Nc4cnccn4)n3)CC2)nc1
Percent Effect (30.3 µM, […]): 69.17%

Cc1nc(Nc2cnccn2)cc(C2CCN(c3ncccn3)C2)n1 (stereo not given)
Percent Effect (30.3 µM, […]): 26.81%

c1cnc(N2CCCC(c3csc(Nc4cnccn4)n3)C2)nc1 (stereo not given)
Percent Effect (30.3 µM, […]): 86.19%

CCC(=O)N1CCCC1c1csc(Nc2cnccn2)n1 (stereo not given)
Percent Effect (30.3 µM, […]): 65.49%

Cc1c[nH]nc1C1CCCN1Cc1nccn1C.O=CO (stereo not given)
Percent Effect (30.3 µM, […]): -18.81%

CN1CCC(CN2CCC3(CCCN(Cc4ccoc4)C3)C2=O)CC1.O=C(O)C(F)(F)F.O=C(O)C(F)(F)F (stereo not given)
Percent Effect (30.3 µM, […]): -15.67%

Cn1cc(-c2ncc3c(c2C(=O)O)CCN(Cc2ccco2)C3)cn1.O=C(O)C(F)(F)F
Percent Effect (30.3 µM, […]): -50.82%

CN(C)C1CCC2(CCN(Cc3cccnc3)CC2)c2ccccc21.O=C(O)C(F)(F)F.O=C(O)C(F)(F)F.O=C(O)C(F)(F)F (stereo not given)
Percent Effect (30.3 µM, […]): -21.62%

c1ccc(C2CCN(c3ncnc4c3CCNC4)CC2)cc1
Percent Effect (30.3 µM, […]): 50.1%

c1ccn2c(C3CCCN(c4ncnc5c4CCNC5)C3)nnc2c1 (stereo not given)
Percent Effect (30 µM, 30.03 µM): -44.47%

c1ccc2c(c1)CN(c1ncnc3c1CCNC3)CCO2
Percent Effect (30.3 µM, […]): 5.814%

Clc1cccc(C2CCN(c3ncnc4c3CCNC4)C2)c1 (stereo not given)
Percent Effect (30.3 µM, […]): 68.15%

c1ccc(C2CCCN(c3ncnc4c3CCNC4)CC2)cc1 (stereo not given)
Percent Effect (30.3 µM, […]): 41.62%

c1cc(C2CCN(c3ncnc4c3CCNCC4)CC2)ccn1
Percent Effect (30.3 µM, […]): 2.643%

CCCC(=O)NC1CCN(c2ccccc2S(=O)(=O)CC)CC1
Percent Effect (30.3 µM, […]): -21.44%

CCNc1ncc2c(n1)CN(c1ccc(CC)cc1)C2=O
Percent Effect (30.3 µM, […]): -19.29%

COc1cccc(Cc2nc3c([nH]2)CC(C)(C)CNC3=O)c1OC
Percent Effect (30 µM, 30.03 µM): 5.431%

O=C1NCCN1C1CCN(Cc2nc(-c3ccccc3)no2)CC1
Percent Effect (30.3 µM, […]): 2.472% | Percent Effect (10 mM, 10 mM as filed; unlikely as a test dose): -47.27%

O=C(c1ccco1)N1C[C@H]2CN(Cc3cccc(F)c3)C(=O)[C@H]2C1
Percent Effect (30 µM, 30.03 µM): -14.72%

O=C(CO)N1C[C@H]2CN(Cc3cccc(F)c3)C(=O)[C@H]2C1
Percent Effect (30 µM, 30.03 µM): -7.119%

O=C(NC1CC1)N1C[C@H]2CN(Cc3cccc(F)c3)C(=O)[C@H]2C1
Percent Effect (30 µM, 30.03 µM): 59.25%

O=C(O)C(F)(F)F.O=C(O)C(F)(F)F.c1csc(CN2CCOCC3(CCN(C4CCOCC4)C3)C2)c1 (stereo not given)
Percent Effect (30 µM, 30.03 µM): 45.09%

O=c1[nH]c2c(c(=O)n1C1CCCCC1)CCC2NCc1ccccc1 (stereo not given)
Percent Effect (30 µM, 30.03 µM): -25.27%

CCn1nc(C)c2ncnc(NCCCn3ccnc3)c21
Percent Effect (30.3 µM, […]): -35.88%

COc1ccccc1Oc1ncccc1CNC(=O)C1COC(=O)N1 (stereo not given)
Percent Effect (30 µM, 30.03 µM): -37.43%

Cc1ccc(Oc2ncccc2CNC(=O)C2COC(=O)N2)c(F)c1F (stereo not given)
Percent Effect (30 µM, 30.03 µM): 17.54%

Cc1cccc(C)c1Oc1ncccc1CNC(=O)C1COC(=O)N1 (stereo not given)
Percent Effect (30 µM, 30.03 µM): 52.62%

O=C(O)C(F)(F)F.O=C(O)C(F)(F)F.O=C(O)C(F)(F)F.O=C(O)C(F)(F)F.c1ccc(CN2CCc3c(COCc4ccncc4)cncc3C2)nc1
Percent Effect (30.3 µM, […]): -62.04%

CCN(CC)Cc1cc(=O)n2c(n1)CN(S(=O)(=O)C1CC1)CCC2.O=C(O)C(F)(F)F
Percent Effect (30.3 µM, […]): -2.806%

COc1c(CNC2CCc3c(F)cccc32)c(C)nn1C.Cl (stereo not given)
Percent Effect (10 µM): -43.32%

CC(C)[C@@H]1CN(CCOc2ccccc2)C[C@H]1NS(=O)(=O)N(C)C
Percent Effect (30.3 µM, […]): 99.19%

CC(C)[C@@H]1CN(CCOc2ccc(Cl)cc2)C[C@H]1NS(C)(=O)=O
Percent Effect (30.3 µM, […]): 10.13%

CC(C)[C@@H]1CN(Cc2ccccn2)C[C@H]1NS(=O)(=O)N(C)C
Percent Effect (30 µM, 30.03 µM): -48.57%
